Data published in PubChem BioAssay.
The source made the active and inactive calls.

Assays:
[1] = target: Albumin (Bos taurus) (UniProt P02769); experiment: bovine serum albumin binders on microarray, profiling panel, artefact control for SMM control protein annotation, biochemical, small-molecule microarray, Alexa647 label, 635/667 nm fluorescence (AID 1118); conditions: BSA-A647 binding, fluorescence 635 nm, higher = more signal;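 note: score merges 667 nm emission intensity and signal-to-noise per printed compound spot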
Sequence of Albumin (Bos taurus) (P02769 whole entry, looked up): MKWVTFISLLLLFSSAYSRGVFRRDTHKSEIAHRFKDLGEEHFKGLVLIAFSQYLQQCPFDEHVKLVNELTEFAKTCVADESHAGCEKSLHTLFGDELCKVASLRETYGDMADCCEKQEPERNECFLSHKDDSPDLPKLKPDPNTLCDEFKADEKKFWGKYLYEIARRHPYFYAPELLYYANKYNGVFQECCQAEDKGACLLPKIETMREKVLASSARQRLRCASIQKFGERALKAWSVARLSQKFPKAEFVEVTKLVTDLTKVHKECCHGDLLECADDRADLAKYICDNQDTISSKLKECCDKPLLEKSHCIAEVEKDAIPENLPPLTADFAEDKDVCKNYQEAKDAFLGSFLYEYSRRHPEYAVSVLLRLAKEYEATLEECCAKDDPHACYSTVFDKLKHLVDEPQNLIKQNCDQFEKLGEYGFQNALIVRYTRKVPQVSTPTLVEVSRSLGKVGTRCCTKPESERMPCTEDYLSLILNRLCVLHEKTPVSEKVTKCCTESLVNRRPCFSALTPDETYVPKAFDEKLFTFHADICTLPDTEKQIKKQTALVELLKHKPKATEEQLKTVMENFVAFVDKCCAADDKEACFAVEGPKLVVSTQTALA

[2] = small-molecule microarray binders of probe aXIP, primary screen, biochemical, NeuroSMM set, 635/667 nm fluorescence (AID 1119); conditions: higher = more signal, called active from +8 up or from −8 down unless noted;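 note: probe is the protein aXip251-270 applied at 1 µg/mL to compound-printed slides; binding of probe to printed compounds measured as 667 nm fluorescence plus signal to noise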
[3] = small-molecule binders of probe aNOTCH3, primary screen, biochemical, small-molecule microarray, 635/667 nm fluorescence (AID 1120); conditions: higher = more signal; small-molecule microarray, probe aNOTCH3, fluorescence unless noted;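 note: probe is a biotin-tagged antibody raised against NOTCH3 rather than NOTCH3 protein; score merges spot fluorescence near 667 nm with spot signal to noise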
[4] = small-molecule binders of probe aNOTCH2, primary screen, biochemical, small-molecule microarray, 635/667 nm fluorescence (AID 1121); conditions: higher = more signal; small-molecule microarray, probe aNOTCH2, fluorescence unless noted;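 note: score merges feature fluorescence read at 667 nm with its signal to noise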
[5] = target: Carbonic anhydrase 2 (Homo sapiens) (UniProt P00918); experiment: CAII small-molecule binders, profiling panel, biochemical, small-molecule microarray, Alexa647-labelled CAII (AID 1122); conditions: CAII-A647 binding fluorescence, higher = more signal
[6] = COS7 lysate on small-molecule microarray, probe aHis, 635 nm (AID 1123); conditions: higher = more signal; small-molecule microarray, COS7 cell lysate, probe aHis, fluorescence unless noted;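 note: z-score combines 667nm fluorescence intensity with signal-to-noise per printed compound spot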
[7] = compound binding in COS7 lysate, probe aLAP1, primary screen, cell lysate, small-molecule microarray (AID 1124); conditions: higher = more signal; small-molecule microarray, COS7 cell lysate, probe aLAP1, fluorescence unless noted;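 note: lysate comes from COS7 cells expressing LAP1 and is applied at 0.3 µg/mL; score merges spot fluorescence near 667 nm with signal-to-noise over triplicate slides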
[8] = test system: Sam68 (KHDRBS1); experiment: Sam68 small-molecule binders, primary screen, biochemical, small-molecule microarray, 635 nm fluorescence (AID 1125); conditions: small-molecule microarray binding, higher = more signal;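 note: score merges 667 nm channel intensity with signal to noise over triplicate slides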
[9] = test system: Chordin-like protein 2 (CHRDL2); experiment: CHRDL2 small-molecule binders, primary screen, biochemical, small-molecule microarray, 635 nm fluorescence (AID 1126); conditions: small-molecule microarray binding, fluorescence 635 nm; higher = more signal;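 note: printed compound slides probed with Chrdl2 protein at 4 µg/mL for 1 h at 4 C; score merges 667 nm emission intensity with signal to noise over three replicate slides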
[10] = target: Concanavalin-A (Canavalia ensiformis) (UniProt P02866); experiment: ConA small-molecule binders, primary screen, artefact control for SMM control protein annotation, biochemical, small-molecule microarray, Alexa647 label, 635 nm (AID 1127); conditions: ConA-A647 binding fluorescence, higher = more signal;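 note: z combines 667 nm emission intensity with signal-to-noise across three replicate slides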
Sequence of Concanavalin-A (Canavalia ensiformis) (P02866 whole entry, looked up): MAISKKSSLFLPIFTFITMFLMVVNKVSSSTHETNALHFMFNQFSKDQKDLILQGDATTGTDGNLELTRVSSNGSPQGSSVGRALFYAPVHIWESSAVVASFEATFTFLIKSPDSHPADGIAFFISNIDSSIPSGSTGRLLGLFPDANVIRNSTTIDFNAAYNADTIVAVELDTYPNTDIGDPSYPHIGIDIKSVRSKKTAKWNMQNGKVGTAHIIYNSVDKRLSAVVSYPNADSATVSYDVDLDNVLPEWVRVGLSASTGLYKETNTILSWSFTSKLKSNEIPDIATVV

[11] = anti-His antibody binders, primary screen, artefact control for SMM control protein annotation, biochemical, small-molecule microarray, 635 nm fluorescence (AID 1128); conditions: anti-His Alexa647 antibody binding, higher = more signal;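 note: score merges feature fluorescence with signal-to-noise for each printed compound spot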
[12] = test system: Human papillomavirus type 1a E7 protein (residues 1-88); experiment: HPV1a E7 small-molecule binders, primary screen, biochemical, small-molecule microarray, residues 1-88, 635 nm (AID 1129); conditions: small-molecule microarray binding, fluorescence 635 nm; higher = more signal
[13] = target: Focal adhesion kinase 1 (Homo sapiens) (UniProt Q05397); experiment: small-molecule microarray binders of FAK, primary screen, biochemical, 635/667 nm fluorescence, BSA, DTT (AID 1130); conditions: PTK2 binding, 635 nm fluorescence, higher = more signal;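 note: composite of spot emission at 667 nm and signal to noise over triplicate slides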
Sequence of Focal adhesion kinase 1 (Homo sapiens) (Q05397 whole entry, looked up): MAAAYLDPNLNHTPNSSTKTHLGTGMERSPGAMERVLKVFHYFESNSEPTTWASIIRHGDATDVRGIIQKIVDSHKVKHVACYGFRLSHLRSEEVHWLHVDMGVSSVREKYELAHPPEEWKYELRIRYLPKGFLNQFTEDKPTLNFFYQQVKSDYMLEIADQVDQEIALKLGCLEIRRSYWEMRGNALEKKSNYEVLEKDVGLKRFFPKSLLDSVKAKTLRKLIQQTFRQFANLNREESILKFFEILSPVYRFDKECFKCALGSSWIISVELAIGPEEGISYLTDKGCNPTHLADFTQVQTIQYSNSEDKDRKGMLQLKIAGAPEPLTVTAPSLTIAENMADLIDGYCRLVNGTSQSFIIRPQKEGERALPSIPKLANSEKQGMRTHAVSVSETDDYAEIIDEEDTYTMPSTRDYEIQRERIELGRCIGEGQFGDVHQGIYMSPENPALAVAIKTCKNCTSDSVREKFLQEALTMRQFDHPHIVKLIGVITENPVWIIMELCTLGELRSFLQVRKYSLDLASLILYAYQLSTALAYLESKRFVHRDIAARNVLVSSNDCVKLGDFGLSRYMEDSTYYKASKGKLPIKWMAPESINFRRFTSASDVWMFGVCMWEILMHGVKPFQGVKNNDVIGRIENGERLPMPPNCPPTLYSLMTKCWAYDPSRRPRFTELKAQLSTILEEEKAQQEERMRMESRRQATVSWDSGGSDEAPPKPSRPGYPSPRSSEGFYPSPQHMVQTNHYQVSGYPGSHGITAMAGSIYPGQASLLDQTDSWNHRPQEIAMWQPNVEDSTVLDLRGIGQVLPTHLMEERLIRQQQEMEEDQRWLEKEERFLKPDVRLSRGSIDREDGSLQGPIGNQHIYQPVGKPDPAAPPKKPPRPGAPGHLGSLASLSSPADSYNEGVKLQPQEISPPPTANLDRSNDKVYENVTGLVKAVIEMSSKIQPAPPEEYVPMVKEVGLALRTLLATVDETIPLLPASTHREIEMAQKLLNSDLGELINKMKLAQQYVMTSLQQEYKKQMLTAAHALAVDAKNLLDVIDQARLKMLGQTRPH

[14] = test system: Fibrinogen (Alexa647-labelled); experiment: fibrinogen binders on compound microarrays, profiling panel, artefact control for SMM control-protein annotation, biochemical, small-molecule microarray, 635/667 nm fluorescence (AID 1131); conditions: fibrinogen-A647 binding fluorescence, higher = more signal;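 note: z-score merges 667 nm fluorescence with per-spot signal-to-noise over triplicate slides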
[15] = target: Follistatin (Homo sapiens) (UniProt P19883); experiment: follistatin binders on small-molecule microarrays, primary screen, biochemical, small-molecule microarray, 635/667 nm fluorescence (AID 1132); conditions: FST binding, 635 nm fluorescence, higher = more signal
Sequence of Follistatin (Homo sapiens) (P19883 whole entry, looked up): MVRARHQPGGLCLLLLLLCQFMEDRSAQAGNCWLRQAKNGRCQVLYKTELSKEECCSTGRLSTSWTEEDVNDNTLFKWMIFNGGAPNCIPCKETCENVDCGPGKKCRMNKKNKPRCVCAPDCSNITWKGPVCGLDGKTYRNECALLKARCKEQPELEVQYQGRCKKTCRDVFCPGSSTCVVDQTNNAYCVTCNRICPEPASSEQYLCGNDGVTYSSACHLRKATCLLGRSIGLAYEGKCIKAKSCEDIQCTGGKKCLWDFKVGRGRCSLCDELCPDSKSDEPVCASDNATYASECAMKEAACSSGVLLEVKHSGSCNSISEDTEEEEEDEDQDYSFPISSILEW

[16] = target: Fibroblast growth factor 2 (Homo sapiens) (UniProt P09038); experiment: FGF2 binders on small-molecule microarrays, primary screen, biochemical, small-molecule microarray, 635/667 nm fluorescence (AID 1133); conditions: small-molecule microarray binding, FGF2, fluorescence 635/667; higher = more signal
Sequence of Fibroblast growth factor 2 (Homo sapiens) (P09038 whole entry, looked up): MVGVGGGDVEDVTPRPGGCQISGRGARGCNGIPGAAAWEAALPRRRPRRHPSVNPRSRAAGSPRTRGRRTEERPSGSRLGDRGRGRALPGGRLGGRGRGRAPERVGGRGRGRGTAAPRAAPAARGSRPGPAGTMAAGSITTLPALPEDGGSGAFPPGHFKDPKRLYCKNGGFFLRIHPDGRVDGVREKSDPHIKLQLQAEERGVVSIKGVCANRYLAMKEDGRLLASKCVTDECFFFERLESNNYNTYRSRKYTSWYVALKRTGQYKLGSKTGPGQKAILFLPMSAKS

[17] = mitochondrial membrane potential change in A549 cells, profiling panel, cell-based, JC-1 fluorescence, basal, 24 h, 100 nL (AID 1138); conditions: higher = more signal;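 note: A549 lung adenocarcinoma cells under basal conditions with no added stimulus; test concentration not given here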
[18] = test system: Lefty1; experiment: Lefty1 binders on small-molecule microarrays, primary screen, biochemical, small-molecule microarray, 635/667 nm fluorescence (AID 1139); conditions: small-molecule microarray binding, fluorescence 635/667; higher = more signal
[19] = test system: wheat germ agglutinin (Triticum aestivum), Alexa647-labelled; experiment: wheat germ agglutinin binders on compound microarrays, profiling panel, artefact control for SMM control-protein annotation, biochemical, small-molecule microarray, 635/667 nm fluorescence (AID 1140); conditions: WGA-A647 binding, 635 nm fluorescence, higher = more signal;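 note: score merges 667 nm feature emission with signal to noise over triplicate slides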
[20] = target: Luciferin 4-monooxygenase (Photinus pyralis) (UniProt P08659); experiment: firefly luciferase enzyme inhibitors, primary screen, biochemical, luminescence, purified enzyme, 2006 set (AID 1141); conditions: SteadyGlo luminescence, 30 min; higher = more signal, called active from +8 up or from −8 down unless noted;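 note: cell-free assay with purified firefly luciferase at 100 ng per well in PBS; test concentration not given here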
Sequence of Luciferin 4-monooxygenase (Photinus pyralis) (P08659 whole entry, looked up): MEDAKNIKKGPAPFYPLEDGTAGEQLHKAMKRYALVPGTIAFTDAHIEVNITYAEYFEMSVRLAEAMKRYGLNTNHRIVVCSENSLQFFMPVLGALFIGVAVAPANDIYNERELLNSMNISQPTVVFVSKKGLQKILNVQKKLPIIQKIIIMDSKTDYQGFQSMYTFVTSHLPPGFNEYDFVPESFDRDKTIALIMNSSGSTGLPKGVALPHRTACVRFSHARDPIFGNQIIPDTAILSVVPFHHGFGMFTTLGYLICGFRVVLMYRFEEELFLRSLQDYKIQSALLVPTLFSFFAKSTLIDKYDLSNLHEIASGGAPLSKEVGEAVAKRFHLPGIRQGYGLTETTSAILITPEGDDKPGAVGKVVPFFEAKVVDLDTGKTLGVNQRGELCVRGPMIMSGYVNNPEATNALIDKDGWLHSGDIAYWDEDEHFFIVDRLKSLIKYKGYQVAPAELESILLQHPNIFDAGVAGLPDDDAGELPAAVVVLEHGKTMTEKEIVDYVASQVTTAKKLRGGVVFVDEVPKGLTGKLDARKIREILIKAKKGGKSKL

Row | Compound | composite z-score [1] | composite Z-score [2] | composite z-score [3] | composite z-score [4] | composite z-score [5] | composite z-score [6] | composite z-score [7] | composite z-score [8] | composite z-score [9] | composite z-score [10] | composite z-score [11] | composite z-score [12] | composite z-score [13] | composite z-score [14] | composite z-score [15] | composite z-score [16] | z-score [17] | composite z-score [18] | composite z-score [19] | z-score [20]
1 | CCOC(=O)[C@H]1CC=C2C(=O)Oc3ccccc3[C@@H]21 | 0.445 | -0.123 (inactive) | -0.126 | -0.162 | 0.568 | 0.468 | 1.3 | -0.491 | -0.94 | 0.122 | 2.35 | -0.268 | 0.374 | -0.192 | -0.628 | -0.903 | -0.955 | -0.54 | -0.351 | 1.32 (inactive)
2 | COC(=O)C1(C)C=C2C(=C(C)C(=O)C2C)CN1 (stereo not given) | 0.395 | 0.727 (inactive) | -0.219 | 0.0145 | 0.917 | 2.82 | 1.46 | -0.326 | -0.471 | -2.16 | 0.207 | 0.111 | 0.885 | -1.52 | -0.0995 | -0.755 | -1.82 | -0.868 | -0.0605 | 2.34 (inactive)
3 | CCCc1cc2c(n1Cc1ccc(C)cc1)C(C)C1CN(C(=O)c3ccccc3)C(C)(C(=O)OC)C21 (stereo not given) | 0.864 | 1.3 (inactive) | 0.773 | 1.03 | 0.803 | 2.02 | 1.45 | 0.52 | -0.809 | 0.453 | 2.14 | 1.06 | 1.29 | 0.889 | 0.66 | 0.578 | 1.14 | -0.544 | 0.833 | -1.17 (inactive)
4 | CN1CCC(c2ccc(CO)cc2)=CC1C1CC1 (stereo not given) | -1.02 | -0.557 (inactive) | 0.0357 | -0.192 | -0.0046 | -0.106 | -0.334 | -0.172 | 0.0276 | 0.28 | -0.192 | -0.855 | 0.363 | -0.0825 | 0.231 | 0.0573 | 0.319 | 0.85 | -0.0579 | -0.866 (inactive)
5 | COC(=O)[C@@]1(Cc2ccccc2)[C@H]2c3cc(C(=O)N(C)C)[nH]c3C[C@H]2CN1C(=O)c1ccccc1 | 0.772 | -0.0667 (inactive) | -0.0017 | -0.0193 | 0.896 | -0.0769 | 0.0772 | -1.41 | -0.219 | -0.394 | 0.523 | -1.26 | -0.206 | -0.0736 | -0.426 | -0.387 | 0.825 | -1.29 | -0.09 | 2.27 (inactive)
6 | CCCc1cc2c(n1Cc1cccc(Cl)c1)C(C)C1CN(C(=O)c3ccccc3)C(C)(C(=O)OC)C21 (stereo not given) | 1.01 | -0.244 (inactive) | 0.0372 | 0.0293 | 0.797 | 2.68 | 0.719 | 0.958 | -1.94 | 0.298 | 2.37 | 1.23 | 1.16 | 0.989 | -0.264 | -1.1 | 1.95 | -0.763 | 1.44 | 0.566 (inactive)
